Several values for one entry are separate records, joined by “and”; a condition that tells them apart may be missing. Equal values may be shown once. Out of some 5,500 compounds screened, about 2,000 (36%) were called active. Roughly 18% stayed inconclusive and do not appear here. No stated cut-off is given here; in the data, active means normalized growth mostly below about 0.91 (no sharp cut-off); inconclusive means no clear call, values can overlap the other calls; inactive means mostly above about 0.92. Some of the results follow.
Test: chemical genetic growth profiling, strain panel (AID 1159580);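 further: tested at 20 µM; growth read once vehicle control cultures reached saturation at 30 °C; 1 = growth at the plate median or of vehicle wells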
Conditions: S. cerevisiae deletion strains, growth OD

Measured: normalized growth

COC(=O)C1=C(C)NC(C)=C(C(=O)OC)C1c1ccccc1[N+](=O)[O-]
inactive: locus YAL040C, strain CLN3, stronger effect = lower value 0.993 | locus YBR021W, strain FUR4, stronger effect = lower value 0.996 | locus YBR171W, strain sec66, stronger effect = lower value 0.975 | locus YBR229C, strain ROT2, stronger effect = lower value 0.998 | locus YCL016C, strain dcc1, stronger effect = lower value 0.943 | locus YCL029C, strain bik1, stronger effect = lower value 0.97 | locus YCL061C, strain MRC1, stronger effect = lower value 0.933 | locus YCL069W, strain vba3, stronger effect = lower value 0.947 | locus YCR088W, strain abp1, stronger effect = lower value 0.955 | locus YDL005C, strain med2, stronger effect = lower value 0.974 | locus YDL040C, strain nat1, stronger effect = lower value 0.98 | locus YDL074C, strain BRE1, stronger effect = lower value 0.905 | locus YDL101C, strain DUN1, stronger effect = lower value 1.01 | locus YDL185W, strain tfp1, stronger effect = lower value 0.938 | locus YDR001C, strain nth1, stronger effect = lower value 0.975 | locus YDR101C, strain arx1, stronger effect = lower value 0.963 | locus YDR137W, strain rgp1, stronger effect = lower value 0.953 | locus YDR159W, strain sac3, stronger effect = lower value 0.918 | locus YDR195W, strain ref2 0.999 | locus YDR334W, strain swr1, stronger effect = lower value 0.904 | locus YDR335W, strain msn5, stronger effect = lower value 0.969 | locus YDR363W, strain ESC2, stronger effect = lower value 0.992 | locus YDR388W, stronger effect = lower value 0.933 | locus YEL037C, strain rad23, stronger effect = lower value 0.934 | locus YEL061C, strain CIN8 (second series), stronger effect = lower value 0.966 | locus YER002W, strain NOP16, stronger effect = lower value 1 | locus YER016W, strain bim1, stronger effect = lower value 0.944 | locus YER110C, stronger effect = lower value 1 | locus YER111C, strain swi4, stronger effect = lower value 0.94 | locus YER155C, strain BEM2 (second series), stronger effect = lower value 0.987 | locus YER155C, strain BEM2, stronger effect = lower value 1.01 | locus YGL078C, strain dbp3, stronger effect = lower value 0.978 | locus YGL167C, strain pmr1, stronger effect = lower value 0.916 | locus YGL227W, strain vid30, stronger effect = lower value 0.988 | locus YGL240W, strain doc1, stronger effect = lower value 0.96 | locus YGR078C, strain PAC10, stronger effect = lower value 0.991 | locus YGR252W, strain gcn5, stronger effect = lower value 0.997 | locus YHR079C, strain IRE1 (second series), stronger effect = lower value 0.957 | locus YHR079C, strain IRE1, stronger effect = lower value 0.956 | locus YHR094C, strain hxt1, stronger effect = lower value 0.974 | locus YHR142W, strain chs7, stronger effect = lower value 0.894 | locus YIL125W, strain kgd1, stronger effect = lower value 0.948 | locus YIR030C, strain dcg1, stronger effect = lower value 0.992 | locus YJL092W, strain hpr5, stronger effect = lower value 0.945 | locus YJL095W, strain BCK1 (second series), stronger effect = lower value 0.933 | locus YJL095W, strain BCK1, stronger effect = lower value 1 and 0.958 | locus YJL115W, strain asf1, stronger effect = lower value 0.969 | locus YJL129C, strain trk1, stronger effect = lower value 0.89 | locus YJL134W, strain LCB3, stronger effect = lower value 0.963 | locus YJL154C, strain vps35, stronger effect = lower value 0.962 | locus YJL168C, strain set2, stronger effect = lower value 0.952 | locus YJL187C, strain SWE1 (second series), stronger effect = lower value 0.99 | locus YJR066W, strain TOR1, stronger effect = lower value 0.924
0.891 (active) and 0.969 (inactive): locus YHR030C, strain SLT2, stronger effect = lower value
active: locus YAL021C, strain ccr4, stronger effect = lower value 0.829 | locus YAL026C, strain drs2, stronger effect = lower value 0.812 | locus YAL030W, strain snc1, stronger effect = lower value 0.896 | locus YBL061C, strain skt5, stronger effect = lower value 0.9 | locus YBR009C, strain hhf1, stronger effect = lower value 0.863 | locus YBR023C, strain chs3, stronger effect = lower value 0.91 | locus YBR231C, strain swc5, stronger effect = lower value 0.836 | locus YBR279W, strain paf1, stronger effect = lower value 0.887 | locus YCL011C, strain gbp2, stronger effect = lower value 0.907 | locus YCL061C, strain MRC1 (second series), stronger effect = lower value 0.829 | locus YDL035C, strain GPR1, stronger effect = lower value 0.725 | locus YDL134C, strain PPH21, stronger effect = lower value 0.783 | locus YDL192W, strain arf1, stronger effect = lower value 0.85 | locus YDR069C, strain doa4, stronger effect = lower value 0.719 | locus YDR162C, strain NBP2, stronger effect = lower value 0.388 | locus YDR297W, strain sur2, stronger effect = lower value 0.854 | locus YDR318W, strain mcm21, stronger effect = lower value 0.827 | locus YDR392W, strain spt3, stronger effect = lower value 0.73 | locus YDR502C, strain sam2, stronger effect = lower value 0.876 | locus YEL003W, strain gim4, stronger effect = lower value 0.895 | locus YEL061C, strain CIN8, stronger effect = lower value 0.918 | locus YER015W, strain faa2, stronger effect = lower value 0.828 | locus YER167W, strain BCK2, stronger effect = lower value 0.894 | locus YFR010W, strain ubp6, stronger effect = lower value 0.864 | locus YGL086W, strain mad1, stronger effect = lower value 0.799 | locus YGL173C, strain kem1, stronger effect = lower value 0.729 | locus YGL248W, strain PDE1, stronger effect = lower value 0.787 | locus YGL253W, strain hxk2, stronger effect = lower value 0.878 | locus YGR135W, strain pre9, stronger effect = lower value 0.799 | locus YHR013C, strain ard1, stronger effect = lower value 0.83 | locus YHR027C, strain rpn1, stronger effect = lower value 0.734 | locus YHR129C, strain ARP1, stronger effect = lower value 0.903 | locus YHR200W, strain rpn10, stronger effect = lower value 0.88 | locus YIL066C, strain RNR3, stronger effect = lower value 0.609 | locus YIL073C, strain SPO22, stronger effect = lower value 0.319 | locus YJL164C, strain tpk1, stronger effect = lower value 0.743 | locus YJL166W, strain qcr8, stronger effect = lower value 0.825 | locus YJL187C, strain SWE1, stronger effect = lower value 0.901 | locus YJR043C, strain POL32, stronger effect = lower value 0.752 | locus YJR075W, strain HOC1, stronger effect = lower value 0.822 and 0.894

Reference: PubChem BioAssay AID1159580 (chemical genetic matrix, 2015)
